KB-V1 cytotox: kills drug-selected multidrug resistant KB-V1 cells. actives 3.4% (n = 400,000). Potency, µM (top dose mostly 46.1 µM), actives largely listed as cytotoxic. KB-V1 MDR cells viability, CellTiter-Glo, 72 h. AID 1347076; also: % is scaled to controls: 0 for no effect and ±100 for the full control effect; nearly all actives have a fitted effect of over 60% in size
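Cytotoxicity via CellTiter-Glo luminescence after 72 h compound exposure at 37 degrees C. Cells: drug-selected KB-V1 line, DMEM phenol-red free plus 10% FBS. Compounds tested at multiple concentrations; normalized data fitted to concentration-effect curves.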
HT1080 IDH1KD tx: toxicity to HT-1080 IDH1 knockdown cells (counter line); HT-1080 IDH1 knockdown viability, ATP luminescence, 48 h; Potency, µM (doses to about 46.1 µM), without a hit: at the highest dose activity, negative = toxicity, most hits filed as cytotoxic; actives 2% (n = 360,000); AID 686971;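 also: 0% = DMSO wells and -100% = cell-free medium wells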
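Cytotoxicity counter-line: IDH1KD HT-1080, 48 h, CellTiter-Glo. Curves classed by r2, magnitude and activity.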
MCF10A rerep: inducers of DNA re-replication in MCF 10A breast cells | MCF 10A DNA re-replication, Hoechst nuclear intensity, 48 h | Potency, µM (top dose mostly 46.1 µM), for inactives: at the top dose activity, positive = re-replication, most hits filed as activators | actives 2.9% (n = 350,000) | AID 624296; also: % of control where 0% means no effect; nearly all actives have a fitted effect of over 50% in size
SW480 rerep: inducers of DNA re-replication in SW480 colon cancer cells; Potency, µM (titrated, usually from 46.1 µM), for the others: top-dose re-replication activation, most hits filed as activators; AID 624297; actives 1.8% (n = 340,000); SW480 DNA re-replication, Hoechst DNA content imaging, 48 h; also: % of control where 0% means no effect; nearly all actives have a fitted effect of over 55% in size
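Per well, 250 cells were exposed to pinned compound for 48 hr. Nuclear DNA was visualised with Hoechst (40 min, 37 C) and total object intensity recorded by fluorescence scanning.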
KB-3-1 tox: kills parental KB-3-1 adenocarcinoma cells. KB-3-1 viability, CellTiter-Glo ATP luminescence, 72 h. Potency, µM (series often up to 46.1 µM), actives largely listed as cytotoxic. actives 1.4% (n = 400,000); also: % is scaled to controls: 0 for no effect and ±100 for the full control effect; nearly all actives have a fitted effect of over 60% in size
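Cells are dispensed, compounds pinned in, plates held at 37 °C for 72 h, then CellTiter-Glo is added and luminescence read after 10 minutes. Cell line: parental KB-3-1 in phenol-red-free DMEM, 10% FBS.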
HT1080-NT tox: kills 2HG-producing HT-1080-NT fibrosarcoma cells; HT-1080-NT fibrosarcoma viability, CellTiter-Glo ATP luminescence, 48 h; Potency, µM (titrated, usually from 46.1 µM), inactives show top-dose activity, negative = less viability, most hits filed as cytotoxic; actives 1.6% (n = 360,000); AID 686970;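 also: NT is the 2HG producing partner of a matched IDH1 knockdown line; 0% = DMSO-treated cells and -100% = media-only wells without cells; nearly all actives have a fitted effect of over 55% in size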
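Fibrosarcoma NT cells, 750 per well in 5% FBS RPMI, were exposed to compound for 48 hours. Viability: CellTiter-Glo luminescence.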
An asterisk follows results filed as active; i = inactive; ? = inconclusive; . = no result given. Most compounds without a hit are left out; they make up all but 8% or so of the library. Calls follow the shape of the dose curve; as a rule, active = well fitted curve in the direction sought with a large enough effect; inconclusive = small, poorly fitted or top-dose-only effect, or another doubt; inactive = no such curve, though single readings can be large; an effect the other way counts as inactive or inconclusive. Potency is read from the fitted curve at half-maximal effect.

SMILES	KB-V1 cytotox	HT1080 IDH1KD tx	MCF10A rerep	SW480 rerep	KB-3-1 tox	HT1080-NT tox
O=C(NNC(=O)c1ccccc1O)c1ccc(S(=O)(=O)Nc2ccccc2F)cc1	i	?	?	36%	?	23µM*
O=C(Nc1cc(F)ccc1F)c1ccc2c(c1)nnn2C1CCCC1	i	.	.	.	i	.
COc1ccc(-c2nn(-c3ccccc3)cc2/C=N/Nc2ccc3ccccc3n2)cc1OC	?	-2%	?	26µM*	i	-4%
COc1ccc(-c2coc3c(C(=O)NCCc4ccccc4)cccc23)c(C)c1	?	?	.	.	i	?
COC(=O)c1c(NC(=O)CSc2nnnn2-c2ccccc2)sc2c1CCC(C)C2 (stereo not given)	?	-3%	-1%	?	i	2%
COc1ccccc1/C=C/c1onc(C)c1S(=O)(=O)N1CCC(C(=O)NC2CCCCCC2)CC1	i	17%	9%	-6%	i	4%
C[C@@H]1CN([C@H](C)CO)C(=O)c2c(c3ccccc3n2C)-c2ccccc2CO[C@H]1CN(C)C(=O)c1cc(Cl)cc(Cl)c1	i	-3%	.	.	i	-2%
CCOC(=O)c1cccc(NC(=O)c2ccc3nc(CCc4ccccc4)oc3c2)c1	i	.	.	.	i	.
Cc1ccc(-c2nc3sccn3c2Nc2ccc(C)c(C)c2)cc1	i	.	.	.	i	.
Cc1cccc(C)c1NC(=O)CSc1nc2ncccc2o1	i	.	.	.	i	.
Cc1nc(SCc2nc3ccc(Br)cc3[nH]2)c2oc3ccccc3c2n1	i	.	?	-4%	i	.
Cc1cc(C)n(-c2nc(SCCN3CCOCC3)c3c4c(sc3n2)CCCC4)n1	i	-20%	6%	0%	?	-6%
O=C1c2cccc3c([N+](=O)[O-])ccc(c23)C(=O)N1Cc1cccnc1	i	12µM*	18µM*	?	?	8.2µM*
N=c1c(C(=O)NC2CCCCC2)cc2c(=O)n3ccccc3nc2n1CC1CCCO1 (stereo not given)	i	4%	?	18µM*	i	10%
Cc1ccc(Cl)cc1NC(=O)c1cnn2c1NC(c1ccco1)CC2C(F)(F)F (stereo not given)	i	-14%	24%	28%	i	-19%
CCCn1c(NC(=S)Nc2ccccc2)nc2ccccc21	16µM*	-6%	?	.	?	-5%
CN1/C(=C/c2cc[n+](C)c3ccccc23)C=Cc2ccccc21	i	5.8µM*	22%	3%	6.5µM*	7.3µM*
CC1=C(C(=O)N(C(C)C)C(C)C)CC(CC(=O)NCc2cccc3ccccc23)C(=O)N1Cc1ccc(C(C)(C)C)cc1 (stereo not given)	?	?	.	.	23µM*	?
COc1ccc(Br)cc1/C(C)=N/NC1=NCCN1	?	?	?	-3%	?	-6%
COc1ccc(-c2[nH]n(-c3ccc([N+](=O)[O-])cc3)c(=O)c2C=NCc2ccc(F)cc2)cc1	i	-5%	?	-80%	i	7%
COc1ccc(CN(CCCN2CCOCC2)C(=O)Nc2ccccc2)cc1OC	7.3µM*	1%	-4%	-3%	i	12%
Clc1ccc(Cn2ncc3c(NCc4ccccc4)ncnc32)cc1	6.5µM*	4.6µM*	6.5µM*	?	5.2µM*	5.8µM*
Cc1nn(CC(=O)Nc2ccc3c(c2)nc(CCN2CCCCC2)n3C)c(=O)c2ccccc12	i	2.8µM*	16µM*	?	i	?
COC(=O)c1ccc2nc(NC(=O)C(C)C)sc2c1	i	?	-11%	1%	i	-14%
CC(C)CCC(CCNCc1ccccn1)c1ccc(Cl)cc1 (stereo not given)	10µM*	?	?	?	?	?
SMILES	KB-V1 cytotox	HT1080 IDH1KD tx	MCF10A rerep	SW480 rerep	KB-3-1 tox	HT1080-NT tox
O=C(c1ccco1)c1nnn(Cc2ccccc2)c1-c1ccccc1	23µM*	?	?	19%	i	-19%
Cc1ccc(C)c(Cn2c(=O)n(Cc3ccccc3)c(=O)c3c(C)c(C)sc32)c1	i	.	.	.	i	.
COc1cc(CN(C)c2ncnc3sccc23)ccc1OC(F)F	8.2µM*	-25%	8%	-5%	?	-22%
O=[N+]([O-])c1ccccc1N/N=C\c1ccccc1F	i	8%	5%	21µM*	i	11%
Cc1c(C)n(Cc2ccc(F)cc2)c2ccc(C(=O)N3CCN(c4ccc(Cl)cc4)CC3)cc12	i	.	.	.	i	.
CCOc1ccc(CCNC(=O)Cc2ccc(NC(=O)C3=C(C)OCCS3)cc2)cc1	i	1%	3%	-3%	i	-4%
CC(=O)c1ccc(-c2ccc(C(=O)Nc3nc(-c4ccccn4)cs3)o2)cc1	?	10µM*	16µM*	?	?	?
O=S(=O)(Nc1ccccn1)c1ccc(C(F)(F)F)cc1Cl	i	13%	?	21µM*	i	2%
COc1cc(C(=O)OCC(=O)NCc2ccc(F)cc2)ccc1OCC(C)C	i	-5%	9%	-1%	23µM*	0%
COc1ccc(-c2ocnc2C(=O)NCc2nn(-c3ccccc3)nc2C)cc1	?	16µM*	21%	0%	i	?
COc1cccc(C(=O)N2C(C(C)C)COc3cc(Br)ccc3S2(=O)=O)c1 (stereo not given)	i	?	.	.	i	?
COc1cc2c(cc1NC(=O)C(Cl)Cl)-c1ccc(NC(=O)C(Cl)Cl)cc1C2	15µM*	13µM*	24%	?	?	?

Source: PubChem
